Source: PubChem (SRMLSC)
The list is not random: actives were taken first. Their share in the collection is about 6.8%.
Abs 340nm: absorbance at 340 nm; compound absorbance at 340 nm, fold over control; fold change at 10 µM; 65,000 tested, under 10 active;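 active = at 10 µM dose, initial 340 nm absorbance at least 2 fold that of control wells; inactive = change under 2 fold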;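 also: initial absorbance extrapolated from kinetic A340 decline of NADH oxidation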
Spn MK inh: S. pneumoniae mevalonate kinase inhibition; inhibition, % at 10 µM; purified MK, PK/LDH-coupled NADH absorbance 340 nm; 65,000 tested, 0.48% active;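 active = ranked among the strongest by inhibition in the single 10 µM screen, a fixed top-ranked set picked for dose follow-up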
PMK inhibit: inhibitors of Streptococcus pneumoniae phosphomevalonate kinase. purified PMK, PK/LDH-coupled NADH absorbance 340 nm. inhibition, % at 10 µM. 65,000 tested, 0.49% active. AID 539;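 active = top-ranked compounds by inhibition in the single 10 µM screen, taking a fixed number of the strongest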;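 also: 0% = full reaction with DMSO carrier and 100% = background rate without enzyme reaction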
DPM-DC inhibit: S. pneumoniae DPM-DC inhibition. purified DPM-DC, PK/LDH coupled NADH fluorescence. calls only at 10 µM. 65,000 tested, 0.49% active. AID 556;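 active = the 320 compounds with the highest percent inhibition in the single-dose primary screen, excluding strongly autofluorescent ones, cut at about 32% in these data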;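 also: kinetic rate of NADH fluorescence loss reporting ADP formed by the decarboxylase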
NADH enzymes: inhibitors of enzymes used to reach an NAD/NADH endpoint; coupled PK/LDH NADH assays, four targets; IC50, µM (highest dose often 10 µM), inactives show at the highest dose inhibition; 65,000 tested, 0.02% active; AID 774;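 active = single-dose screening hits from any of four coupled enzyme assays that gave an IC50 when retested across doses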;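 also: the DPM-DC format reads NADH fluorescence rather than 340 nm absorbance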
Autofluor 339: intrinsic fluorescence of library compounds, ex339/em460 – biochemical, MLSMR library, data from DPM-DC assay, artefact control, profiling panel. 65,000 tested, 5.5% active. AID 709. fluorescence fold increase at 10 µM. compound autofluorescence, ex339/em460 nm, NADH buffer; active compounds read high; 1 = no-compound wells, NADH background;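 active = at 10 µM, mean starting fluorescence two-fold or more over control wells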;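 also: signal is the first read of a kinetic run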
The depositor's hits bear a star; i = inactive; · = no result shown; + = active, no number.

SMILES	Abs 340nm	Spn MK inh	PMK inhibit	DPM-DC inhibit	NADH enzymes	Autofluor 339
COCCCn1c2nc3ccccc3nc2c2c(=O)n(-c3ccccc3OC)cnc21	1.1	7	12	i	8%	2.4*
CCc1ccc2[nH]cc(C(=O)N3CCCCCC3)c(=O)c2c1	1.1	5	10	i	6%	1
CN(C)c1oc(-c2ccccc2Cl)nc1S(=O)(=O)c1ccccc1	1.1	8	0	i	7%	1.1
Cn1cccc1Cc1nnc(SCC(=O)NCc2ccc(F)cc2)n1-c1ccc(F)cc1	1	+	17	i	10%	1.1
CCC(C)NC(=O)CNC(=O)Cn1c(C)cc2ccccc2c1=O (configuration not stated)	1.1	8	0	i	7%	1.2
COCCNC(=O)C(c1ccc(C)o1)N(Cc1ccc(OC)cc1)C(=O)Cn1nnc2ccccc21 (configuration not stated)	1	0	25*	i	3%	1.1
CCc1cc2c(CN3CCN(CCO)CC3)cc(=O)oc2cc1O	1	6	9	·	6%	2.9*
O=C(NCc1ccccc1)C1CC2CCCC(C1)C2=O (configuration not stated)	1.1	6	0	i	2%	1.1
Nc1c(C(=O)CCC(=O)O)oc2ccc(Cl)cc12	1.1	0	12	i	8%	1.6
COc1ccccc1OCC(=O)NC1CCCCCC1	1	6	8	i	5%	1.1
C=CCNc1oc(-c2cccc3ccccc23)nc1C#N	1	7	4	·	4%	2.9*
c1ccc(N2CCOCC2)c(Nc2nc3ccccc3n3cnnc23)c1	1.1	0	8	i	4%	1.2
COCCn1c(=NC(=O)CSC(C)=O)sc2cc(OC)ccc21	1.1	5	4	i	13%	1.4
N#Cc1nc(-c2ccc(F)cc2)oc1NCc1ccccc1	1.1	0	1	·	1%	2.2*
COc1ccc(S(=O)(=O)N(C)CC(=O)N2CCC(C)CC2)cc1Cl	1	4	4	i	3%	1.1
COc1ccc2nc3oc(C(=O)NCc4cccs4)cc3cc2c1	1	0	11	+	15%	3.9*
CCOC(=O)c1c(NC(=O)c2cccs2)sc2c1CCC2	1.1	2	0	·	1%	2.3*
CCOC(=O)N1CCC(NC(=O)C2CCN(S(=O)(=O)N3CCC(C)CC3)CC2)CC1	1	1	16	i	6%	1
O=C(Nc1nc(NC(=O)c2ccco2)n(-c2ccccc2)n1)c1ccccc1	1.1	0	1	·	1%	2.4*
FC(F)(F)c1cc(-c2ccco2)nc(-n2cnc3ccccc32)n1	1.1	8	16	i	11%	2.7*
Cc1[nH]c(=O)[nH]c(=O)c1CSc1nnc(CCCCCNC(=O)OC(C)(C)C)o1	1	8	4	i	4%	1.2
COCc1cc(C)nc(SCC(=O)c2ccc(O)c(O)c2)c1C#N	1.1	4	11	i	5%	1.1
O=C(c1coc(=O)c(Br)c1)N1CCCc2ccccc21	1.1	11	0	·	6%	2.4*
O=C(c1ccco1)N1CCN(C2CCCC2)CC1	1.1	50*	6	i	19%	1.1
NC(=O)C1(N2CCCCC2)CCN(C(=O)c2cccn3c(=O)c4cc(Cl)ccc4nc23)CC1	1.1	0	14	·	7%	4.9*
O=C(c1ccccc1F)N(Cc1ccccc1)C1CCS(=O)(=O)C1 (configuration not stated)	1.1	29	14	+	44%	1.2
CCCNC(=O)CS(=O)Cc1nc(-c2ccccc2C)oc1C (configuration not stated)	1	2	6	i	3%	1.1
CC(NS(=O)(=O)c1ccc(F)cc1)C(c1cccs1)N1CCN(C)CC1 (configuration not stated)	1	0	16	i	10%	1
COC(=O)c1ccc(COc2ccc3c(C)c(C)c(=O)oc3c2C)o1	1.1	4	0	i	2%	2*
COc1ccc(N2CCN(S(=O)(=O)c3ccc(C(=O)NCc4ccco4)cc3)CC2)cc1	0.99	2	3	i	2%	1.1
